PMC8384837, “Expanding the binding specificity for RNA recognition by a PUF domain”

molecular target: PUM1 PUF domain R3-AFG (Homo sapiens, UniProt Q14671 828-1176, C935A;R936F;Q939G); test: yeast three-hybrid, YBZ-1, SC-Leu-His + 0.5 mM 3-AT, 4 days; details: tags: N-Gal4 AD-HA kept; label: inside an RPR1-promoter hybrid RNA with tandem MS2 sites; ssRNA
Method in brief: (§1)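 The interaction score is the logarithmic change in variant frequency from input to selection. It uses log2, with a pseudocount of 1 for absent variants, and frequencies came from PCR-amplified, Illumina-sequenced repeat regions. The libraries were Pumilio-1 PUF domains randomized at the three base-contacting residues per repeat, co-expressed with matching RNA elements in strain YBZ-1 (LexA–MS2 coat fusion, HIS3 reporter). Plating lasted four days on SC-Leu (input) or SC-Leu-His + 0.5 mM 3-AT (selection).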

| Sequence | binding signal |
| --- | --- |
| GGCUAGAACUAGUGGAUCCCCCGGCGCCCGGCGGCUCGAGCCCGGGUAAGUGUAAAUAGUCUGCAUGCCGCCGGGCGCCAUGCCUGCAGGUCGACUCUAGAAAACAUG | 3.62 log2 enrichment (interaction score) |
| GGCUAGAACUAGUGGAUCCCCCGGCGCCCGGCGGCUCGAGCCCGGGUAAGUGUAAUUAGUCUGCAUGCCGCCGGGCGCCAUGCCUGCAGGUCGACUCUAGAAAACAUG | 1.51 log2 enrichment (interaction score) |
| GGCUAGAACUAGUGGAUCCCCCGGCGCCCGGCGGCUCGAGCCCGGGUAAGUGUAAGUAGUCUGCAUGCCGCCGGGCGCCAUGCCUGCAGGUCGACUCUAGAAAACAUG | 0.76 log2 enrichment (interaction score) |

molecular target: PUM1 PUF domain R4-ARA (Homo sapiens, UniProt Q14671 828-1176, N971A;H972R;Q975A); test: as above; details: tags: N-Gal4 AD-HA kept; label: inside an RPR1-promoter hybrid RNA with tandem MS2 sites; ssRNA
Method in brief: as §1

| Sequence | binding signal |
| --- | --- |
| GGCUAGAACUAGUGGAUCCCCCGGCGCCCGGCGGCUCGAGCCCGGGUAAGUGUAUAUAGUCUGCAUGCCGCCGGGCGCCAUGCCUGCAGGUCGACUCUAGAAAACAUG | 1.69 log2 enrichment (interaction score) |
| GGCUAGAACUAGUGGAUCCCCCGGCGCCCGGCGGCUCGAGCCCGGGUAAGUGUACAUAGUCUGCAUGCCGCCGGGCGCCAUGCCUGCAGGUCGACUCUAGAAAACAUG | 2.79 log2 enrichment (interaction score) |
| GGCUAGAACUAGUGGAUCCCCCGGCGCCCGGCGGCUCGAGCCCGGGUAAGUGUAAAUAGUCUGCAUGCCGCCGGGCGCCAUGCCUGCAGGUCGACUCUAGAAAACAUG | 3.7 log2 enrichment (interaction score) |

molecular target: PUM1 PUF domain R1-RWQ (Homo sapiens, UniProt Q14671 828-1176, S863R;R864W); test: as above; details: tags: N-Gal4 AD-HA kept; label: inside an RPR1-promoter hybrid RNA with tandem MS2 sites; ssRNA
Method in brief: as §1

| Sequence | binding signal |
| --- | --- |
| GGCUAGAACUAGUGGAUCCCCCGGCGCCCGGCGGCUCGAGCCCGGGUAAGUGUAAAUCGUCUGCAUGCCGCCGGGCGCCAUGCCUGCAGGUCGACUCUAGAAAACAUG | 6.93 log2 enrichment (interaction score) |
| GGCUAGAACUAGUGGAUCCCCCGGCGCCCGGCGGCUCGAGCCCGGGUAAGUGUAAAUUGUCUGCAUGCCGCCGGGCGCCAUGCCUGCAGGUCGACUCUAGAAAACAUG | 7.23 log2 enrichment (interaction score) |
| GGCUAGAACUAGUGGAUCCCCCGGCGCCCGGCGGCUCGAGCCCGGGUAAGUGUAAAUGGUCUGCAUGCCGCCGGGCGCCAUGCCUGCAGGUCGACUCUAGAAAACAUG | 2.2 log2 enrichment (interaction score) |
